A short description of assay [1]: Quantitative High-Throughput drug screen in 47 multiple myeloma cell lines against the NCATS MIPE library collection: FR4_PLB cell viability assay (AID 1918924; note: nearly all actives have a fitted effect of over 35% in size). The essentials: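 We plated 500 myeloma cells per well, pinned in MIPE 4.0 compounds, and incubated for 48 hours at 37C. ATP was then quantified with CellTiter-Glo, with DMSO and media-only wells defining 100% and 0%.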

Assay [2] in a line: Quantitative High-Throughput drug screen in 47 multiple myeloma cell lines against the NCATS MIPE library collection: EJM_DSMZ cell viability assay (AID 1918926; note: nearly all actives have a fitted effect of over 30% in size). The essentials: (§1)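 Myeloma cells (500 per well) were exposed to MIPE 4.0 compounds by pin transfer and incubated 48 hours at 37C, 5% CO2. Viability was read as ATP by CellTiter-Glo luminescence, normalised to DMSO (100%) and media-only (0%) wells.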

The nature of assay [3]: Quantitative High-Throughput drug screen in 47 multiple myeloma cell lines against the NCATS MIPE library collection: ARP1_JJKsccF8 cell viability assay (AID 1918928; note: nearly all actives have a fitted effect of over 40% in size). In outline:
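Viability screen: myeloma cells (500/well) incubated 48 h at 37 °C, humidified 5% CO2, with pinned library compounds; CellTiter-Glo added, luminescence read; DMSO wells set 100%, medium-only wells 0%.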

A short description of assay [4]: Quantitative High-Throughput drug screen in 47 multiple myeloma cell lines against the NCATS MIPE library collection: ARD_JJKsccE7 cell viability assay (AID 1918929). The essentials: as §1
Assay [5] can be described thus: Quantitative High-Throughput drug screen in 47 multiple myeloma cell lines against the NCATS MIPE library collection: AMO1_DSMZ cell viability assay (AID 1918927; note: nearly all actives have a fitted effect of over 30% in size). In outline:
as §1

Assay [6] can be described thus: Quantitative High-Throughput drug screen in 47 multiple myeloma cell lines against the NCATS MIPE library collection: Delta47_JCRB cell viability assay (AID 1918925; note: nearly all actives have a fitted effect of over 45% in size). In outline: as §1

Here are results for 30 molecules from PubChem BioAssay (NCATS).

Structures are written as SMILES. Results filed as inconclusive are left out. The source made the active and inactive calls. Calls come from the whole dose curve; as a rule, active = well fitted cell-killing curve with a large enough effect; inconclusive = small, poorly fitted or top-dose-only effect, or effect the other way; inactive = no such curve, though single readings can be large or run the other way.
Potency is the fitted concentration of half-maximal effect.

With `COc1cc(C)c(Sc2cnc(NC(=O)c3ccc(CNC(C)C(C)(C)C)cc3)s2)cc1C(=O)N1CCN(C(C)=O)CC1` (stereo not given), the Potency is 20.9 µM (active) in assay [1], 18.7 µM (active) in assay [2], 16.6 µM (active) in assay [3] and 4.69 µM (active) in assay [4].

Take `C[C@H]1COc2c(N3CCN(C)CC3)c(F)cc3c(=O)c(C(=O)O)cn1c23`: the Potency entry in assay [1], in assay [5] and in assay [3] was “inactive” each time.

Regarding `C[C@]12CC[C@@H]3c4ccc(O)cc4CC[C@H]3[C@H]1CC[C@H]2O`, the Potency is 16.6 µM (active) in assay [1] and 14.8 µM (active) in assay [5].

For the molecule `CCCCCCCCc1ccc(CCC(N)(CO)CO)cc1`, the Potency in assay [6] was 5.26 µM (active); in assay [2] it was 23.5 µM (active); in assay [5], 8.33 µM (active); in assay [3], 10.5 µM (active); in assay [4], 14.8 µM (active).

As to `c1coc(CNc2ncnc3nc[nH]c23)c1`, the Potency result in assay [6], in assay [2], in assay [5], in assay [3] and in assay [4] was “inactive” throughout.

As to `CCN1CCN(C(=O)N[C@H](C(=O)N[C@@H]2C(=O)N3C(C(=O)O)=C(CSc4nnnn4C)CS[C@@H]23)c2ccc(O)cc2)C(=O)C1=O`, the Potency entry in assay [6], in assay [2], in assay [5], in assay [3] and in assay [4] was “inactive” each time.

For the molecule `C#C[C@]1(O)CC[C@@H]2[C@@H]3CCC4=CC(=O)CC[C@@H]4[C@H]3CC[C@@]21CC`, the Potency entry in assay [6], in assay [2] and in assay [3] was “inactive” each time.

For `CCCCCCCCCCCC(CC1OC(=O)C1CCCCCC)OC(=O)C(CC(C)C)NC=O` (stereo not given), the Potency entry in assay [2], in assay [3] and in assay [4] was “inactive” throughout.

For `COC(=O)[C@@H]1[C@H]2C[C@@H]3c4[nH]c5ccccc5c4CCN3C[C@@H]2CC[C@@H]1O`, the Potency entry in assay [5], in assay [3] and in assay [4] was “inactive” in each case.

Take `COc1cc(C[C@@H](CO)[C@H](CO)Cc2ccc(O)c(OC)c2)ccc1O`: the Potency is 0.264 µM (active) in assay [2], 4.69 µM (active) in assay [5] and 9.35 µM (active) in assay [4]. Moreover, the Potency entry in assay [3] was “inactive”.

For `CC(C(C)N1CC(=O)NC(=O)C1)N1CC(=O)NC(=O)C1` (stereo not given), the Potency result in assay [2] was “inactive”.

As to `Cc1cc(C(=O)NOCCO)c(Nc2ccc(I)cc2F)n(C)c1=O`, the Potency result in assay [2] was “inactive”. For the same molecule, the Potency in assay [5] was 0.118 µM (active).

In the case of `CC(C)NC[C@@H](C(=O)N1CCN(c2ncnc3c2[C@H](C)C[C@H]3O)CC1)c1ccc(Cl)cc1`, the figures for the Potency in assay [5] and in assay [3] were 4.18 µM (active) and 2.09 µM (active), respectively.

Consider `CCN(CC)CCCCNc1ncc2c(n1)N(C)C(=O)N(c1c(Cl)c(OC)cc(OC)c1Cl)C2`, for which the Potency in assay [2] was 18.7 µM (active). Also, the Potency result in assay [5] was “inactive”.

In the case of `COc1ccc(C=Cc2cc(OC)c(OC)c(OC)c2)cc1NC(=O)[C@H](N)CO`, the Potency in assay [2] is 0.0105 µM (active); in assay [3], 0.0053 µM (active); in assay [4] it was 0.0118 µM (active).

As to `C[C@@H](NCc1cc2ccccc2[nH]1)c1cccc2ccccc12`, the Potency result in assay [2] was “inactive”.

On to `NC(=O)c1cccc(-c2cccc(OC(=O)NC3CCCCC3)c2)c1`, for which the Potency result in assay [2], in assay [5], in assay [3] and in assay [4] was “inactive” throughout.

For `COc1ccc(CCC(=O)c2c(O)cc(O[C@@H]3O[C@H](CO)[C@@H](O)[C@H](O)[C@@H]3O[C@@H]3O[C@@H](C)[C@H](O)[C@@H](O)[C@@H]3O)cc2O)cc1O`, the Potency entry in assay [2], in assay [5] and in assay [4] was “inactive” throughout.

For the molecule `CC(C=CC=C(C)C=CC1=C(C)CCCC1(C)C)=CC=CC=C(C)C=CC=C(C)C=CC1=C(C)CCCC1(C)C`, the Potency in assay [2] was 6.62 µM (active); in assay [5], 20.9 µM (active); in assay [4], 20.9 µM (active).

Turning to `Cc1[nH]c(C=C2C(=O)Nc3ccccc32)c(C)c1CCC(=O)O`, the Potency is 4.69 µM (active) in assay [6], 5.9 µM (active) in assay [2], 1.48 µM (active) in assay [5] and 20.9 µM (active) in assay [4].

For `CC(C)(O)CC[C@@H](O)[C@](C)(O)[C@H]1CC[C@@]2(O)C3=CC(=O)[C@@H]4C[C@@H](O)[C@@H](O)C[C@]4(C)[C@@H]3CC[C@]12C`, the Potency entry in assay [6], in assay [5], in assay [3] and in assay [4] was “inactive” each time.

For `CCCCCCCCCCCCCCCC(=O)OC[C@@H](NC(=O)C(Cl)Cl)[C@H](O)c1ccc([N+](=O)[O-])cc1`, the Potency result in assay [3] and in assay [4] was “inactive” throughout.

On to `N#CC(=C(O)c1ccc(Cl)cc1Cl)c1nc2cc(Cl)ccc2c(=O)[nH]1`, for which the Potency result in assay [6], in assay [2], in assay [3] and in assay [4] was “inactive” in each case.

For `CC1(C)[C@H](O[C@H]2O[C@H](C(=O)O)[C@@H](O)[C@H](O)[C@H]2O[C@@H]2O[C@H](C(=O)O)[C@@H](O)[C@H](O)[C@H]2O)CC[C@@]2(C)[C@H]1CC[C@]1(C)[C@H]2C(=O)C=C2[C@H]3C[C@@](C)(C(=O)O)CC[C@]3(C)CC[C@]21C`, the Potency entry in assay [6], in assay [5] and in assay [3] was “inactive” throughout.

Regarding `C=C1CCC2[C@](C)(CO)C(O)CC[C@]2(C)C1CC=C1C(=O)OCC1O` (stereo not given in full), the Potency entry in assay [6], in assay [2], in assay [3] and in assay [4] was “inactive” throughout.

With `Cc1cn([C@@H]2O[C@H](CO)[C@@H](O)[C@H]2F)c(=O)[nH]c1=O`, the Potency result in assay [6], in assay [2], in assay [5] and in assay [4] was “inactive” each time.

For the molecule `Cc1noc(-c2ccc(CSCCC(=O)O)cc2)c1NC(=O)OC(C)c1ccccc1Cl` (stereo not given), the Potency result in assay [2], in assay [3] and in assay [4] was “inactive” in each case.

As to `COC(=O)C=CC(=O)OC`, in assay [5], the Potency result was “inactive”. Besides, in assay [4], the Potency was 1.18 µM (active).

Consider `CC(Cc1ccc(O)c(O)c1)(NN)C(=O)O` (stereo not given), for which the Potency entry in assay [6], in assay [2] and in assay [4] was “inactive” in each case.

In the case of `COc1ccc(Nc2nccc(NCCO)n2)cc1`, the Potency entry in assay [2], in assay [5], in assay [3] and in assay [4] was “inactive” in each case.
